Our source for the growth values is PubChem BioAssay (NCI).

About 83,000 compounds went through this panel and 20% of them were active in at least one assay; those are over-represented in the sample as a whole.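 Each cell line was grown in a 96-well plate and treated with one concentration of compound for 48 hours. Values below 10 were considered active.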 Active and inactive are the calls of the source.

The experiment has as its system UACC-62 melanoma. The experiment is described as follows: NCI-60 one-dose screen, 48 h (100 = growth as untreated, 0 = no growth, -100 = all killed). The note with it: 10 µM unless noted.
On to `COc1cc(C2CC(=O)Nc3c2cnn3C)cc(OC)c1OC` (stereo not drawn), for which the growth is 106% (inactive).
For `C=C(c1ccc(C(=O)NCCCn2ccnc2)cc1)c1cc2c(cc1C)C(C)(C)CCC2(C)C` the value was 66.7% (inactive); for `Nc1c(Br)cc2c(c1Br)Cc1cc(Cl)ccc1-2`, 96.2% (inactive); for `CCCCCCCCCCCCNC(=O)N[C@H](C(=O)N[C@H]1/C=C/CCNC(=O)/C=C/[C@H](C)NC1=O)C(C)C`, -88.8% (active).
For `C=C(C)[C@@H]1CC[C@]2(C(=O)NS(=O)(=O)c3ccccc3)CC[C@]3(C)[C@H](CC[C@@H]4[C@@]5(C)CC[C@H](OC(=O)NS(=O)(=O)c6ccccc6)C(C)(C)[C@@H]5CC[C@]43C)[C@@H]12` the value was -83.1% (active).
For `FC(F)(F)c1cc(-c2nnc3n2N=C(Cl)CS3)cc(C(F)(F)F)c1` the value was 101% (inactive).
Turning to `Cc1cc(-c2ccccc2)on1`, the growth is 110% (inactive).
Consider `CNC(=O)c1c(NC(=O)c2cccc(C(F)(F)F)c2)sc2c1CCC(=O)C2`, for which the growth was -41.1% (active).
Turning to `COc1ccccc1/C=C/C(=O)CCC(=O)O`, the growth was 108% (inactive).
Regarding `CCc1c(C)c2ccc(O)c(-c3cc(-c4ccccc4)c(C#N)c(=O)[nH]3)c2oc1=O`, the growth was 77.3% (inactive).
For `O=C1OCC2=C1C(c1ccccc1)c1cc3c(cc1N2CCO)OCO3` (stereo not drawn), the growth was 28.9% (inactive).
On to `CCCCCCCCCCCCNC(=O)N[C@H](C(=O)N[C@H]1/C=C/OCCNC(=O)/C=C/[C@H](C(C)C)NC1=O)C(C)C`, for which the growth was 55.4% (inactive).
Regarding `COc1ccc(-n2nc(C(=O)Nc3ccc(F)cc3)nc2-c2cc(OC)c(OC)c(OC)c2)cc1`, the growth is 83.7% (inactive).
